An excerpt weighted towards active compounds, which were near 6% of everything screened.
D3 ag = activates the human D3 dopamine receptor; P35462; D3R DiscoveRx beta-arrestin cells, luminescence, 90 min; max activation, %; 0.58% of 410,000 active; AID 652048; in the data active = max activation above about 30%; note: 0% is about no effect
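Agonist-mode cell screen: cells plated at 1500/well and incubated overnight at 37 °C, then exposed to library compounds for 90 min at 37 °C. Detection reagent was added for 30–60 min at room temperature, and luminescence was read.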
D1 potentiator = human D1 dopamine receptor positive modulation | P21728 | potentiation, % at 10 µM | HEK293 TREx D1 cells, calcium flux, dopamine EC20 potentiation | 0.036% of 360,000 active | AID 504651; in the data active = potentiation above about 30%; note: 0% is about no effect
Target sequence (P21728 whole entry, looked up): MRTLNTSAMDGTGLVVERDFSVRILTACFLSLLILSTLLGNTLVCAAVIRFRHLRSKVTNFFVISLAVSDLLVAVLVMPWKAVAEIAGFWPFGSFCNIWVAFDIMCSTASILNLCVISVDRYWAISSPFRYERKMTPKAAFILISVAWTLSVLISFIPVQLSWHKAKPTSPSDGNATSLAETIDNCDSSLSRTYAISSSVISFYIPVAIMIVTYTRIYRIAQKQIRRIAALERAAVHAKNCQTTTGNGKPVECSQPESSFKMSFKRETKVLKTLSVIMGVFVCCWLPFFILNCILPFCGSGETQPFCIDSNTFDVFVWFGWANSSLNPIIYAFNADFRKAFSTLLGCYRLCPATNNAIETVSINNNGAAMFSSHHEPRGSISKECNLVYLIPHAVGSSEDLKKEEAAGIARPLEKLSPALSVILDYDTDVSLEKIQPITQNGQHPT
DRD3 antagonist = D3 dopamine receptor (human) antagonism; P35462; D3R cells, DiscoveRx beta-arrestin luminescence, antagonist mode; stronger effect = lower value; max response, negative = inhibition, %; 2.5% of 360,000 active; AID 652054; in the data active = max response below about -50%; inconclusive = no clear call, values can overlap the other calls; note: % is set by controls: 0 for no effect and ±100 for the full control effect
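Cells plated overnight at 1500 cells/well, then exposed to library compounds with dopamine controls for 90 minutes at 37 degrees C. DiscoveRx reagent added for 30–60 minutes at room temperature; luminescence read, quantitative HTS format.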
D1 antagonist = human D1 dopamine receptor antagonism; activity change, negative = inhibition, % at 10 µM; 3.2% of 360,000 active; HEK293 TREx D1 cells, calcium flux, dopamine EC80; stronger effect = lower value; AID 504652; P21728; in the data active = activity change below about -30%; note: % is set by controls: 0 for no effect and ±100 for the full control effect
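Allosteric or orthosteric antagonism assessed as attenuation of the calcium response to EC80 dopamine, added 180 s after compound, in induced HEK293 Trex D1 cells loaded with no-wash calcium dye.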
Chronic BCR inh = chronic active BCR signaling inhibition. ABC-DLBCL IkBa-CBG/CBR reporter, luminescence ratio, 4 h. Potency, µM (doses to about 46.1 µM), for the others: top-dose activity change, negative = inhibition, actives largely listed as inhibitors. 0.05% of 340,000 active; active = well fitted inhibition curve with a large enough effect in the signal ratio, with a control signal flat, not every such curve was filed as active; inconclusive = small, poorly fitted or top-dose-only effect, or effect the other way, or a change in a side signal; the % refers to the signal ratio;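 note: potency is the fitted concentration of half-maximal effect; plate controls were basal doxycycline-induced cells for no effect and cells given 10 µM MG132 for full effect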
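TMD8 ABC-DLBCL cells carrying doxycycline-inducible green luciferase fused to IkappaBalpha plus unfused red luciferase were exposed to compounds (up to 46 uM) for 4 hrs at 37C. Activity came from the overlap-corrected green/red luminescence ratio.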
D1 ag = human D1 receptor agonism. activation, % at 2 µM. HEK293 T-REx D1 cells, calcium flux, agonist mode. 1% of 360,000 active. P21728; in the data active = activation above about 30%; note: 0% is about no effect
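Inducible HEK293 T-REx D1 cells, force-coupled to calcium signalling, were plated at 4000 cells/well with tetracycline and held overnight at 30 C. After no-wash calcium dye loading, compound-evoked calcium rise over 180 s flagged agonists.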
* marks the source's active call; other numbers are inactive results; ? = inconclusive; nt = no result given; ! = a repeat was not active.

SMILES | D3 ag | D1 potentiator | DRD3 antagonist | D1 antagonist | Chronic BCR inh | D1 ag
N#Cc1c(-c2ccccc2)[nH]c(=O)[nH]c1=O | 1.6 | -0.5 | -0.2 | -34.9* | 12.0% | 3.8
Cc1ccc(-n2c(Cl)c(Cl)nc(Cl)c2=O)cc1 | -48.0 | -8.6 | -106.2* | -20.4 | ? | 1.9
CCOc1ccccc1N1CCN(Cc2cn[nH]c2-c2ccc(F)cc2)CC1 | -17.3 | 4.5 | -84.2* | 57.5 | ? | 42.8*
Cc1ccc(C(C)C)c(OCCN(C)C)c1 | -7.2 | -5.9 | -75.3* | 4.0 | 6.9% | 5.8
CC(C)NC(=O)C1(C)CSCC(=O)N1CCOc1ccccc1 (stereo unspecified) | -1.5 | nt | 4.4 | nt | nt | nt
CC1(C(=O)NS(=O)(=O)c2ccc(Cl)cc2)CCN1C(=O)CCc1ccc(Cl)cc1Cl (stereo unspecified) | -15.1 | nt | -52.0* | nt | nt | nt
Cc1nc2ccn(Cc3ccco3)c(=O)c2cc1C(=O)NCc1ccc(Cl)cc1 | 1.2 | -3.3 | nt | 8.8 | nt | 0.6
O=c1cc(O)sc2ccccc12 | 10.6 | -8.4 | 54.6 | -22.3 | 0.0% | 40.0*
Cc1cccc(Nc2nc3c(S(=O)(=O)c4ccc(Br)cc4)nnn3c3ccsc23)c1C | -3.4 | -3.4 | nt | -6.6 | nt | 2.4
Cc1ccccc1NC(=S)N(CCN1CCCCCC1)Cc1cccs1 | -21.6 | -4.7 | ? | -16.0 | 1.9% | 0.8
CC(=O)/C=C/n1c(=S)oc2ccccc21 | -34.3 | -10.1 | -85.5* | -6.1 | ? | 1.8
Cc1ccc(S(=O)(=O)N2CCN(c3nc(-c4ccc(F)cc4)nc4cc(Cl)ccc34)CC2)cc1 | nt | 0.1 | nt | -3.6 | nt | 0.5
C=CCn1c(SCC(=O)Nc2ccc(C(=O)O)cc2)nc2scc(-c3ccccc3)c2c1=O | -8.2 | nt | -70.6* | nt | 7.5% | nt
COc1ccc(-c2nnn(CCC(=O)O)n2)cc1 | -29.7 | -2.3 | 18.8 | nt | ? | 0.5
COC(=O)c1cc(NC(=O)c2oc(=O)c3ccccc3c2-c2ccccc2)cc(C(=O)OC)c1 | 1.9 | 4.0 | nt | 5.0 | nt | -0.5
COc1ccc(S(=O)(=O)c2c(Nc3ccc(C)cc3C)sc(C(=O)c3ccc(F)cc3)c2N)cc1 | -6.7 | -3.1 | nt | -48.1* | nt | 87.7*
Cc1occc1-c1nnc(SCC(=O)Nc2ccccc2-c2ccccc2)n1C | -4.4 | -2.1 | -57.2* | 0.4 | 1.3% | 0.2
O=C(NC1CCCCC1)c1c[nH]c2ccc(S(=O)(=O)Nc3ccccc3F)cc2c1=O | -2.9 | -2.3 | nt | 3.2 | nt | 4.3
O=C(N/N=C/c1ccco1)c1cc([N+](=O)[O-])cc([N+](=O)[O-])c1 | 4.1 | -3.5 | 3.2 | 23.2 | 1.7% | 0.3
Cc1cc(C)cc(Cn2ncc(Cl)c(Cl)c2=O)c1 | -9.0 | -3.4 | -58.6* | 7.8 | ? | -0.3
CCOC(=O)[C@@H](NC(=O)/C=C/[C@H]1O[C@@H](n2cc(C)c(=O)[nH]c2=O)C[C@@H]1O)C(C)C | 2.7 | nt | 2.8 | nt | nt | nt
O=[N+]([O-])O[C@@H]1CO[C@H]2[C@@H]1OC[C@@H]2O | 3.6 | nt | nt | nt | nt | nt
CCn1cnc2c(Nc3ccc(CC(=O)N=C(N)N)cc3)nc(C#N)nc21 | nt | 5.3 | nt | 6.9 | nt | 0.4
Cc1cccc(C)c1NC(=O)COC(=O)CNC(=O)C1CCCCC1 | 1.4 | -7.1 | 7.8 | -31.4* | 1.0% | 0.1
COc1ccccc1N1CCN(C(=O)c2cc(-c3ccc(F)cc3)on2)CC1 | 1.7 | 0.8 | -1.7 | 1.6 | ? | 3.3
SMILES | D3 ag | D1 potentiator | DRD3 antagonist | D1 antagonist | Chronic BCR inh | D1 ag
COCCn1c(C)cc(O)c(C(c2ccccc2)N2CCN(c3ccc(F)cc3)CC2)c1=O (stereo unspecified) | -22.6 | -3.6 | nt | 15.4 | -4.8% | 1.8
N/C(=N\OC(=O)c1cccc(C(F)(F)F)c1)c1cnccn1 | -5.0 | -1.6 | -15.7 | 10.6 | -0.3% | 0.7
CC(C)(O)CNC(=O)Nc1ccc(Cl)c(Cl)c1 | -1.7 | -17.4 | -12.7 | 6.8 | ? | 4.7
Cc1nn(Cc2cccc(C(=O)NC3CCCCC3)c2)c(C)c1Cl | -1.0 | 0.1 | -50.6* | -9.9 | -4.3% | 2.9
CCOc1ccc(OCc2ccc(C(=O)NCc3ccncc3)o2)cc1 | 6.3 | 4.7 | 11.3 | 13.4 | -10.5% | 7.6
CC1(C(=O)NS(=O)(=O)c2ccccc2Cl)CCN1C(=O)CC1CCCC1 (stereo unspecified) | 0.1 | nt | -0.4 | nt | nt | nt
Cc1cc(C)c(C)c(S(=O)(=O)N(C)C2CCN(C)CC2)c1C | -18.6 | -4.9 | -77.1* | -1.3 | -6.0% | 14.9
O=C(c1ccc(Cl)cc1)C1CCN(Cc2ccccc2)CC1 | -19.4 | -11.5 | -113.9* | -1.1 | -1.3% | 1.8
CN(C)CCOc1ccc2c(c1)C(=O)C(=Cc1ncc([N+](=O)[O-])n1C)C2 | -4.1 | nt | -8.8 | nt | nt | nt
CCCCCc1c(-c2cccc(OC)c2)ncn1CCc1ccccc1OC | 6.1 | nt | 28.8 | nt | nt | nt
CC(=O)N1c2ccc(S(=O)(=O)NCCC(=O)Nc3ccc(C)cc3Br)cc2CC1C (stereo unspecified) | 3.7 | -6.3 | nt | -17.2 | nt | 9.4
COC(=O)c1c(-c2ccc(OC)c(OC)c2)csc1N | -0.6 | -6.6 | -14.7 | -33.6* | 6.3% | 0.7
O=C(CS(=O)(=O)c1cccc2nsnc12)N1CCN(c2cccc(C(F)(F)F)c2)CC1 | 1.7 | 3.8 | nt | -13.2 | nt | 8.1
COc1cc(/C=C2\CCCc3c2nc2ccccc2c3C(=O)O)cc(Br)c1O | 1.1 | nt | -9.9 | -5.2 | -16.4% | 8.7
C#Cc1ccc([C@H]2C=C(C(=O)OCC=C)O[C@@H](OCC)[C@@H]2CCCO)cc1 | 62.3* | -6.4 | 64.2 | -16.1 | -0.2% | 1.0
CC(C)C[C@H]1C(=O)N2CCC[C@H]2[C@]2(O)O[C@](NC(=O)C3C=C4c5cccc6[nH]c(Br)c(c56)C[C@H]4N(C)C3)(C(C)C)C(=O)N12 (stereo partly specified) | 20.9 | nt | -55.1* | nt | nt | nt
COc1cc(CNc2ncnc3c2ncn3[C@H]2CN(Cc3ccc(Cl)cc3)C[C@@H](CO)O2)cc(OC)c1OC | 3.8 | nt | 6.7 | nt | nt | nt
COc1ccc(S(=O)(=O)N2CCN(c3ccccc3)CC2)cc1-c1noc(C)n1 | 5.4 | 0.8 | nt | -8.1 | nt | 1.2
Cc1sc2nc(C3CC3)nc(SCC(=O)N3CCCc4ccccc43)c2c1C | nt | -2.5 | nt | -4.2 | 11.3% | 3.8
C=CCNCCOc1ccccc1-c1ccccc1 | -17.5 | -9.0 | -63.8* | -17.6 | -2.7% | 19.7

High-throughput results: PubChem BioAssay, National Center for Advancing Translational Sciences (NCATS)
